# Source: PubChem BioAssay (NCATS)
# Records with an inconclusive call do not appear. Values without a mark were called inactive. Active and inactive are the calls of the source. The call rests on the fitted dose curve; in most records, active means well fitted inhibition curve with a large enough effect; inconclusive means small, poorly fitted or top-dose-only effect; inactive means flat fitted curve, though single readings scatter. Starred links: 1 amine or outer side, 2 acyl side, 3 side chain; linkers in the order of their positions; H or OH if unused. Positions of bridges follow the written chain, without caps; N, C: chain ends. Non-standard residues stand in square brackets, D forms with d. Residues, ends and D or L forms follow the SMILES beside them. Chains are numbered I, II in the order given. *: point of attachment. Actinocin(9to1) = Cc1c2oc3c(C)ccc(C(=O)[*:1])c3nc-2c(C(=O)[*:2])c(N)c1=O; NMeV = CN[CH](C(=O)O)C(C)C; Nva = CCC[C@H](N)C(=O)O; Cbz = O=C(OCc1ccccc1)*; Sar = CNCC(=O)O
# Tested on: MKL-1
# Test: qHTS assay to identify novel small-molecules to repurpose for Merkel cell carcinoma treatment (AID 1296009); further: nearly all actives have a fitted effect of over 60% in size
# Conditions: MCC and control cell lines, CellTiter-Glo viability, 72 h; series mostly up to 46 µM; activity change, negative = cytotoxicity: at the top concentration
# How it was run: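 Cells exposed to NPC (8-point) and MIPE (11-point) compound dilutions for 72 hr at 37 degree celsius; viability read by CellTiter-Glo luminescence, normalized to no-cell and DMSO in-plate controls.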
# On the % scale 0 is the no-effect control and ±100 the full control effect; potency means the concentration at half of the fitted maximal effect.
Compound,"activity change, negative = cytotoxicity",Potency
CON=C(C(=O)N[C@@H]1C(=O)N2C(C(=O)O)=C(Cn3ccc(=N)n3CCO)CS[C@H]12)c1csc(N)n1,10%,–
O=C(O)C=Cc1ccc(Cn2ccnc2)cc1,3.96%,–
NC(=O)c1ncn([C@@H]2O[C@H](CO)[C@@H](O)[C@@H]2O)c1O,-4.85%,–
OCCN1C[C@H](O)[C@@H](O)[C@H](O)[C@@H]1CO,5.9%,–
c1ccc(CNc2nc(NCc3ccccc3)c3ccccc3n2)cc1,0.955%,–
CCC[C@@H](C=O)NC(=O)[C@H](CC(C)C)NC(=O)[C@H](CC(C)C)NC(=O)OCc1ccccc1 (Cbz-Leu-Leu-[Nva]-aldehyde),–,1320 nM (active)
COC(=O)C1C2CC3c4[nH]c5cc(OC)ccc5c4CCN3CC2CC(OC(=O)c2cc(OC)c(OC)c(OC)c2)C1OC (centres undefined),-4.14%,–
C=C[C@@H]1CN2CCC1C[C@H]2[C@H](O)c1ccnc2ccc(OC)cc12 (some centres undefined),-7.76%,–
CC(=CC(=O)Nc1ccccc1C(=O)O)c1ccc2ccccc2c1,-3.18%,–
C=C1C[C@@]2(O)O[C@@]3(C[C@H]2C(C)C)[C@H](C)CC[C@H]13,12.8%,–
O=C1c2cccc(O)c2C(=O)c2c(O)cc(CO)cc21,-20.1%,–
CC(=O)O[C@H]1C[C@@H]2CC[C@H]3[C@H]4C[C@H]([N+]5(C)CCCCC5)[C@@H](OC(C)=O)[C@@]4(C)CC[C@@H]3[C@@]2(C)C[C@H]1N1CCCCC1,-2.99%,–
CN(C)CC[C@H](c1ccc(Cl)cc1)c1ccccn1,-14.9%,–
CCCCCCCN(CC)CCCC(O)c1ccc(NS(C)(=O)=O)cc1 (centres undefined),4.03%,–
C[C@H](NC(=O)Cc1cc(F)cc(F)c1)C(=O)N[C@H](C(=O)OC(C)(C)C)c1ccccc1,-16.2%,–
Cc1noc(-c2ccc(CSCCC(=O)O)cc2)c1NC(=O)OC(C)c1ccccc1Cl (centres undefined),-2.35%,–
O=[N+]([O-])c1cn2c(n1)OC[C@@H](OCc1ccc(OC(F)(F)F)cc1)C2,-7.01%,–
C[C@H](NC(=O)[C@@H](O)c1cc(F)cc(F)c1)C(=O)N[C@@H]1C(=O)N(C)c2ccccc2-c2ccccc21,-8.2%,–
O=c1ccn([C@@H]2O[C@H](CO)[C@H](O)[C@@H]2F)c(=O)[nH]1,-1.31%,–
OC[C@@H](O)[C@@H](O)[C@H](O)[C@@H](O)CO,5.25%,–

Compound,"activity change, negative = cytotoxicity",Potency
CC(=O)N1CCN(c2ccc(OCc3nn(C)c(C)c3-c3cccc4c(CCCOc5cccc6ccccc56)c(C(=O)O)n(Cc5cccnc5)c34)cc2)CC1,–,3320 nM (active)
CN[C@H](CC(C)C)C(=O)N[C@H]1C(=O)N[C@@H](CC(N)=O)C(=O)N[C@@H]2C(=O)N[C@H]3C(=O)N[C@H](C(=O)N[C@H](C(=O)O)c4cc(O)cc(O)c4-c4cc3ccc4O)[C@H](O)c3ccc(c(Cl)c3)Oc3cc2cc(c3O[C@@H]2O[C@H](CO)[C@@H](O)[C@H](O)[C@@H]2O[C@H]2C[C@](C)(N)[C@H](O)[C@H](C)O2)Oc2ccc(cc2Cl)[C@H]1O,14%,–
CC(=O)OCC(=O)[C@@]12N=C(C)O[C@H]1C[C@H]1[C@@H]3CCC4=CC(=O)C=C[C@]4(C)[C@@H]3[C@@H](O)C[C@@]12C,-6.1%,–
CN1[C@H]2CC(OC(=O)[C@@H](CO)c3ccccc3)C[C@H]1[C@H]1O[C@H]12 (some centres undefined),0.436% [at 16.1 µM],–
C=C1CCC2[C@](C)(CO)C(O)CC[C@]2(C)C1CC=C1C(=O)OCC1O (some centres undefined),2.48% [at 92.7 µM],–
NC1=N[C@H]2[C@H](CS[C@H]2CCCCC(=O)O)N1,11% [at 16.1 µM],–
N#CNC(=NCCCCCCOc1ccc(Cl)cc1)Nc1ccncc1,–,1.2 nM (active)
CN[C@H]1[C@@H](O)[C@@H]2O[C@@H]3O[C@H](C)CC(=O)[C@]3(O)O[C@@H]2[C@@H](NC)[C@H]1O,–,166 nM (active)
COc1ccc(C(C)=O)c(O)c1,-0.812%,–
N#CC(=C(O)c1ccc(Cl)cc1Cl)c1nc2cc(Cl)ccc2c(=O)[nH]1,-4.26%,–
C[C@H](NCc1ccc2c(c1)nc(NC(=O)c1ccc(-c3cn[nH]c3)s1)n2CCc1ccccc1)C(C)(C)C,–,2350 nM (active)
O=C(C=CC#Cc1cccc(NS(=O)(=O)c2ccccc2)c1)NO,–,3720 nM (active)
C[C@](Cc1c[nH]c2ccccc12)(NC(=O)OC1C2CC3CC(C2)CC1C3)C(=O)NC[C@H](NC(=O)CCC(=O)O)c1ccccc1 (some centres undefined),1.41%,–
CN(N=O)C(=O)N[C@H]1C(O)OC(CO)[C@@H](O)[C@H]1O (some centres undefined),-5.08%,–
"Cc1c2oc3c(C)ccc(C(=O)NC4C(=O)NC(C(C)C)C(=O)N5CCCC5C(=O)N(C)CC(=O)N(C)C(C(C)C)C(=O)OC4C)c3nc-2c(C(=O)NC2C(=O)NC(C(C)C)C(=O)N3CCCC3C(=O)N(C)CC(=O)N(C)C(C(C)C)C(=O)OC2C)c(N)c1=O (centres undefined) (I: TVP[Sar][NMeV] / II: TVP[Sar][NMeV]; ester I:1-I:C, II:1-II:C; linker I:N-II:N via Actinocin(9to1); configuration not given here)",-61.9%,–
CC(C)(C)[N+]([O-])=Cc1ccc(S(=O)(=O)O)cc1S(=O)(=O)O,-3.85%,–
Nc1cccc2c1C(=O)N(C1CCC(=O)NC1=O)C2=O (centres undefined),3.31%,–
CC(C)OC(=O)[C@H](C)N[P@](=O)(OC[C@H]1O[C@@H](n2ccc(=O)[nH]c2=O)[C@](C)(F)[C@H]1O)Oc1ccccc1,-7.43%,–
NC[C@H]1O[C@H](O[C@H]2[C@@H](O)[C@@H](O[C@H]3O[C@H](CO)[C@@H](O)[C@H](N)[C@@H]3O)[C@H](N)C[C@@H]2N)[C@H](N)C[C@H]1O,1.38%,–
